VP16 counter: inhibits Gal4-VP16 luciferase reporter, ROR gamma counter-screen; 3.5% of 310,000 active; Drosophila S2 Gal4-VP16 UAS-luciferase, luminescence, 20 h; AID 2546; Potency, µM (doses to about 53.6 µM), for the others: at the highest dose activity, negative = inhibition, hits mostly inhibitors;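 further: Gal4-VP16 expression switched on by copper sulfate through the metallothionein promoter; potency means the concentration at half of the fitted maximal effect; nearly all actives have a fitted effect of over 50% in size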
TDP1 cell noCPT: qHTS for Inhibitors of human tyrosyl-DNA phosphodiesterase 1 (TDP1): qHTS in cells in absence of CPT; DT40 Tdp1-/- hTDP1 cells, no CPT, ATP luminescence, 48 h; AID 686978, 2013; Potency, µM (highest dose often 46.2 µM), for the others: at the highest dose activity change, negative = growth inhibition, most hits filed as inhibitors; 15% of 420,000 active; further: potency means the concentration at half of the fitted maximal effect; nearly all actives have a fitted effect of over 55% in size
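Luminescent ATP content (CellTiter-Glo) served as the growth readout. Knockout chicken DT40 cells expressing human TDP1 were exposed to compounds without camptothecin for a minimum 48 hr at 37 °C.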
LDHA inh: blocks human lactate dehydrogenase A | P00338 | purified LDHA, NADH/diaphorase-resazurin fluorescence; hits give low values | activity change, % (values are at about 110 or 230 µM) | 0.15% of 480,000 active; in the data active means activity change below about -30%; inconclusive means mostly about -25% to -30%;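 further: plate controls were DMSO wells for no effect and wells without enzyme for full effect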
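Human LDH5 (2 nM) was incubated with 0.06 mM NADH and 0.2 mM pyruvate for 5 min at room temperature in Tris pH 7.4. Remaining NADH was coupled through diaphorase/resazurin, and resorufin fluorescence was read at 0 and 20 min.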
RORgamma inh: ROR gamma (mouse) transcription inhibition. Drosophila S2 Gal4-RORgamma UAS-luciferase reporter, 20 h. Potency, µM (series often up to 53.6 µM), for the others: top-dose activity change, negative = inhibition, most hits filed as inhibitors. 5.4% of 310,000 active; further: potency means the concentration at half of the fitted maximal effect; nearly all actives have a fitted effect of over 60% in size
Target sequence (P51450 whole entry, looked up, the tested form may be a part): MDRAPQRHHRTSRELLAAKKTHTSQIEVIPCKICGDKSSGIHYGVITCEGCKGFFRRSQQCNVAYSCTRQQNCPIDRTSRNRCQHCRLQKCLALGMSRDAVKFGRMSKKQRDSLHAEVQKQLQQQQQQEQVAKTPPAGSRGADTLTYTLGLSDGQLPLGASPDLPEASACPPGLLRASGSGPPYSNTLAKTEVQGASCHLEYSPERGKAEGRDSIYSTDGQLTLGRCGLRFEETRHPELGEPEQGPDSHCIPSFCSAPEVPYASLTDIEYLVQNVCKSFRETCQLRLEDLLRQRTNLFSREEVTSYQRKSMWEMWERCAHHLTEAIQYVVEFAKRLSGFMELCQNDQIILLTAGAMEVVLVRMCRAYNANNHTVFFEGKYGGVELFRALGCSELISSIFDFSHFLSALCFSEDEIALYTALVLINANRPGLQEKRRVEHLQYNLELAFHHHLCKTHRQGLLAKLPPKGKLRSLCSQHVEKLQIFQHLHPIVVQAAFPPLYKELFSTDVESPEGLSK
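Using a luciferase readout, inhibitors were identified by reduced reporter activity in Drosophila cells coexpressing a copper-inducible Gal4–ROR gamma fusion and UAS-driven Photinus luciferase, incubated 20 hr after 700 uM copper sulfate.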
DT40 TDP1 CPT: DT40-hTDP1 cell growth loss with CPT. chicken DT40 Tdp1-/-;hTDP1 cells + 20 nM CPT, ATP luminescence, 48 h. Potency, µM (doses to about 46.2 µM), without a hit: at the highest dose activity change, negative = growth inhibition, usual class: inhibitors. 12% of 420,000 active. AID 686979; further: potency means the concentration at half of the fitted maximal effect; nearly all actives have a fitted effect of over 55% in size
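Chicken DT40 Tdp1-/- cells stably complemented with human TDP1 were seeded at 400 cells/well in medium containing 20 nM camptothecin, exposed to pin-transferred compounds, and grown at 37 °C for at least 48 hr. Viability was read as ATP luminescence.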
IL1B secr inh: inhibitors of inflammasome signaling (IL-1 beta secretion) | THP-1 LPS/ATP IL-1B secretion, AlphaLISA, 16 h; hits give low values | activity change, % at 57.5 µM | 4.7% of 360,000 active | AID 743279; in the data active means activity change below about -50%; inconclusive means mostly about -30% to -49%
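Secreted IL-1B measured by AlphaLISA bead assay after 16 h compound exposure of THP-1 cells; compounds (final up to 57.5 uM) added 1 h before LPS (250 ng/mL) and ATP (1.25 mM) stimulation; lower signal means less secretion.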
The depositor's hits bear a star; ? = inconclusive; . = not tested or not shown; [ ] = another dose, or the depositor's remark. A selection: hits, their analogues and other compounds. The true share with any hit is near 18%. Unless noted, the call rests on the fitted dose curve; in most records, active means well fitted curve in the direction sought with a large enough effect; inconclusive means small, poorly fitted or top-dose-only effect, or another doubt; inactive means no such curve, though single readings can be large; an effect the other way counts as inactive or inconclusive. Unless noted, on the % scale 0 is the no-effect control and ±100 the full control effect.

SMILES | VP16 counter | TDP1 cell noCPT | LDHA inh | RORgamma inh | DT40 TDP1 CPT | IL1B secr inh
Cc1cc2c3c(c1)C(C)(c1ccccc1)CC(C)(C)N3C(=O)C21C(C#N)=C(N)OC2=C1C(=O)CC(C)(C)C2 (stereo not drawn) | -29% | 23µM* | 5 | ? | 21µM* | ?
CC(C(=O)N(C)Cc1ccccc1)N(c1ccc(Oc2ccccc2)cc1)S(C)(=O)=O (stereo not drawn) | . | . | 5 | . | . | .
Cc1cccc(/C=C/c2nc3ccccc3c(=O)n2-c2ccc(C(=O)O)cc2)c1 | . | . | -21 | . | . | .
CC(C)c1ccc(C(=O)Cn2cnc3c2c(=O)n(C)c(=O)n3C)c(C(C)C)c1 | . | . | 4 | . | . | .
CCCCSc1nc2sc3c(c2c(=O)[nH]1)CCC3 | -3% | 0% | -7 | 24% | -15% | -12
CCC(Sc1nc2ccncc2[nH]1)C(=O)Nc1ccc(C)cc1 (stereo not drawn) | . | . | 0 | . | . | .
COc1ccc(-c2nc(SCc3ccccc3)n(C(C)=O)n2)cc1 | . | . | 6 | . | . | .
O=C(Cc1ccc(OCc2ccccc2)cc1)NCc1ccc2c(c1)OCO2 | . | 7.3µM* | -5 | . | ? | 43
CCCCCOc1ccc(CSCCNC(=S)Nc2ccccc2)cc1 | 3.2µM* | -28% | -2 | 3.2µM* | -14% | 16
CN(CCc1ccccc1)C(=O)c1ccc(NC(=O)Cc2cccc(NC(=O)C3CCN(C(=O)C4CCCCC4)CC3)c2)cc1 | . | 21µM* | -2 | . | ? | 21
CCOc1c(Br)cc(C(=O)OCC(=O)N2CCc3ccccc3C2)cc1OC | . | 26µM* | -17 | . | ? | -8
C/C(=N\Nc1nc(C)cc(C)n1)c1ccc(C)o1 | 10µM* | 0% | -5 | 7.1µM* | 4% | -2
Cc1ccc(-n2c3nc(=O)[nH]c(=O)c-3cc3cc([N+](=O)[O-])ccc32)cc1 | ? | 5.2µM* | 13 | ? | 5.8µM* | -107*
Cc1[nH]c2ccccc2c1/C=N/NC(=O)c1cccc([N+](=O)[O-])c1 | 3% | ? | -18 | ? | -17% | 2
CCCCCCc1cc2cc(/C(N)=N/NC(=O)c3ccncc3)c(=O)oc2cc1O | . | 12µM* | -10 | . | ? | -9
CC(C)N=c1scc(-c2ccco2)n1/N=C/c1ccc(O)c(O)c1 | 16µM* | 1.5µM* | 2 | 1.4µM* | 1.6µM* | -13
CC(C)Cc1ccc(C(C)NC(=O)C(Cc2ccccc2)NC(=O)c2ccccc2)cc1 (stereo not drawn) | . | . | 1 | . | . | .
COc1cccc(-c2c(C(=O)N/N=C/c3ccncc3)nnn2-c2nonc2N)c1 | 11% | 3% | -3 | 17% | -9% | -1
CCc1ccc(-n2cc(-c3ccc(F)cc3)[n+]3c2SCCC3)cc1 | ? | 1.8µM* | -10 | -33% | 4.6µM* | -91*
COc1ccccc1CNC(=O)c1ccc2c(c1)sc1nc(-c3ccc(F)cc3)cn12 | . | 8.2µM* | -2 | . | 7.3µM* | .
COc1ccc2c(c1)OC[C@H]1[C@H]2N2C(=O)CN(Cc3ccco3)C(=O)[C@@]2(C)[C@H]1c1ccccc1 | . | ? | 5 | . | ? | -21
Cc1nn(CCc2nc(-c3ccc4ccccc4c3)cs2)c2[nH]c(=O)cc(C(F)(F)F)c12 | . | . | 0 | . | . | .
CCOc1ccc(-c2nnc(NC(=O)CCCOc3cccc(C)c3)o2)cc1 | ? | ? | -4 | 6.3µM* | ? | -14
Cc1ccc(C2CC2c2n[nH]c(=S)n2-c2ccc(Cl)cc2)cc1 (stereo not drawn) | 10µM* | ? | 2 | 2.8µM* | ? | 22
CCC(=O)Nc1nnc(-c2ccc(OC)cc2)o1 | 11µM* | -17% | -1 | ? | -15% | 2
SMILES | VP16 counter | TDP1 cell noCPT | LDHA inh | RORgamma inh | DT40 TDP1 CPT | IL1B secr inh
CC(C)C[C@H]1COc2cccc(N3CCN(Cc4ccccc4F)CC3)c2S(=O)(=O)N1 | . | 18µM* | 0 | . | ? | -11
CCCCN1CCN(c2nc3c(c(=O)[nH]c(=O)n3C)n2Cc2ccccc2)CC1 | . | . | -1 | . | . | .
COc1ccccc1C(C)NC(=O)c1nn(C)c(=O)c2ccccc12 (stereo not drawn) | . | . | 1 | . | . | .
O=C(NC1CC1)c1ccc(Sc2ccccn2)cc1 | . | . | 0 | . | . | .
COc1ccc2c(c1)Cc1sc(NC(=O)c3cccc(F)c3)nc1-2 | . | ? | 21 | . | ? | .
COc1ccc(Cl)cc1N(CC(=O)N/N=C/c1ccc(OC(C)C)cc1)S(=O)(=O)c1ccc(C)c([N+](=O)[O-])c1 | -6% | -19% | -1 | 13% | -16% | -15
Cc1ccc(C(=O)C=Cc2ccc3c(c2)OCO3)c(C)c1 | . | ? | -5 | . | ? | ?
O=C(c1cnn2c1NC(c1ccc(Br)cc1)CC2C(F)(F)F)N1CCN(C23CC4CC(CC(C4)C2)C3)CC1 (stereo not drawn) | -6% | ? | -9 | 4% | ? | 1
COc1cc(C(=O)OCCCC(=O)c2ccc(Br)cc2)ccc1OCc1ccc(Cl)cc1 | . | . | 1 | . | . | .
COc1ccc(Nc2nc(-c3cccs3)cs2)cc1 | 19% | 23µM* | -12 | ? | 21µM* | 4
O=C(Nc1ccc(F)cc1)C1CCCN(C(=O)Cc2cccc3ccccc23)C1 (stereo not drawn) | . | . | 13 | . | . | .
Cc1nc2ccc(F)cc2cc1C(=O)NCc1ccco1 | 16% | -22% | -3 | 42% | -25% | -16
Cc1ccccc1NC(=O)Cn1c(=O)n(Cc2ccc3c(c2)OCO3)c(=O)c2oc3ccccc3c21 | . | 8.2µM* | -7 | . | 4.1µM* | .
O=C(CN1CCC(NC(=O)Nc2ccc(F)cc2)CC1)Nc1ccccc1[N+](=O)[O-] | 24% | 21µM* | 0 | 25% | ? | 15
CCOc1cc(/C=C/C(=O)OCc2cccc(C)c2)cc(Cl)c1OC | . | . | 11 | . | . | .
COc1ccc(OC)c2sc(NC(=O)c3ccc(S(=O)(=O)N(C)C)cc3)nc12 | -10% | ? | 2 | -38% | ? | -1
CC(Oc1ccc(F)c(F)c1)C(=O)NCCC(=O)N1CCCCC1 (stereo not drawn) | . | . | 5 | . | . | .

Source: PubChem BioAssay
